# In PubChem BioAssay (Tox21):
# Records with an inconclusive call do not appear. A call without a number means that no potency is given here. Activity calls are given as the source filed them. Calls follow the shape of the dose curve; as a rule, active = well fitted inhibition curve with a large enough effect in the repeat runs; inconclusive = weak or mixed curves; inactive = no such curve, though single readings can be large or run the other way.
# Molecular target: Cytochrome P450 3A4 (Homo sapiens) (UniProt P08684)
# Sequence (P08684 whole entry, looked up): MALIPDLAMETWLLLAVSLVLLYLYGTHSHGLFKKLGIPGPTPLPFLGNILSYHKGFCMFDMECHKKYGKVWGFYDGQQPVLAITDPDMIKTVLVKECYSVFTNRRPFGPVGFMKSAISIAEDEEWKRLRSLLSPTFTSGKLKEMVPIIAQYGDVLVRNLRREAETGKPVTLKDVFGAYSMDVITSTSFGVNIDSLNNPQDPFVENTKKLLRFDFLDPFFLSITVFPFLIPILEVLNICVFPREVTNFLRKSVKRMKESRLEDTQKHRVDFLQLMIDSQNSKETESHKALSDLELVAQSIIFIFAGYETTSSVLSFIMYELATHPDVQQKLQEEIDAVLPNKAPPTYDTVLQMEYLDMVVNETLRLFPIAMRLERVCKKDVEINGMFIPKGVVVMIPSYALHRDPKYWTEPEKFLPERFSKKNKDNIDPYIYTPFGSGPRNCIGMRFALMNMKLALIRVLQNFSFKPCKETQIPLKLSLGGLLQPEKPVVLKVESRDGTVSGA
# Test: Cytochrome P450 Family 3 Subfamily A Member 4 (CYP3A4) small molecule antagonists: luciferase reporter qHTS assay (AID 1671201); also: nearly all actives have a fitted effect of over 50% in size
# Conditions: P450-Glo CYP3A4 enzyme, luciferin luminescence, 1 h; series mostly up to 115 µM
# Source text: National Center for Advancing Translational Sciences [NCATS]
# U.S. Environmental Protection Agency [EPA]
# National Institutes of Environmental Health Sciences [NIEHS]
# National Toxicology Program [NTP]
# U.S. Food and Drug Administration [FDA]
# Cytochrome P450 (CYP) enzymes are membrane-bound hemeproteins that play a key role in metabolism of drugs and xenobiotics. Evaluation of the effect of chemicals on CYP isozymes is useful to minimize the adverse drug reactions and toxicities in drug development process. Tox21 chemicals were tested for their effect on CYP enzyme activities by using P450-Glo (TM) screening systems (Promega Corporation, Madison, WI). These systems provide a luminescent method containing proluciferin substrates and are converted to luciferin products by CYP isozymes. The luciferin products formed are detected with a luciferin detection reagent, and the amount of light produced is proportional to CYP activity. P450-Glo (TM) CYP3A4 screening system (Catalog. No. V9910) was used to detect the compounds that interfere in CYP3A4 activity. The positive control compound used for CYP3A4 assay is ketoconazole (Sigma-Aldrich, St. Louis, MO).
# Tox21 Assay Protocol Summary:
# Two ul of enzyme-substrate mix was dispensed into medium binding white/solid 1536-well plates (Greiner Bio-One North America Inc., Monroe, NC) using a BioRaptr Flying Reagent Dispenser (FRD, Beckman Coulter, Brea, CA). Compounds dissolved in DMSO and positive control (ketoconazole) were transferred to the assay plates at 23 nl using a Pintool station (Wako, San Diego, CA). The assay plates were incubated at room temperature for 10 min. Then 2 ul of NADPH regeneration solution was added to each well of the assay plates using an FRD and incubated at room temperature for 1 h. The reaction was stopped by adding 4 ul of detection reagent using an FRD and after 20 min incubation at room temperature the luminescence signal was measured using a ViewLux plate reader (Perkin Elmer, Shelton, CT). Data were expressed as relative luminescence units.
# Potency is read from the fitted curve at half-maximal effect.
SMILES,Potency,"activity change, negative = inhibition"
Cc1c(F)c(N2CCNC(C)C2)cc2c1c(=O)c(C(=O)O)cn2C1CC1 (stereo not given),inactive,–
Clc1ccnc(Cl)n1,inactive,–
Cc1cc(-n2nc3ccc(Cl)cc3n2)c(O)c(C(C)(C)C)c1,inactive,–
CCCCCCCC,inactive,–
COc1cc(C)ccc1O,inactive,–
O=S(=O)(O)c1ccccc1/C=C/c1ccc(-c2ccc(/C=C/c3ccccc3S(=O)(=O)O)cc2)cc1,inactive,–
CC(=O)c1ccc(C(C)=O)cc1,inactive,–
CCOc1ccc2ccccc2c1C(=O)N[C@@H]1C(=O)N2[C@@H]1SC(C)(C)[C@@H]2C(=O)O,inactive,–
O=C(/C=C/c1ccccc1)OC/C=C/c1ccccc1,inactive,–
COc1cc(/C=C/c2ccccc2)oc(=O)c1,26.1 µM (active),–
Cc1cc(-c2ccc(N=Nc3cc(S(=O)(=O)O)c4ccccc4c3N)c(C)c2)ccc1N=Nc1cc(S(=O)(=O)O)c2ccccc2c1N,inactive,–
Cc1cc(C(C)(C)C)c(O)c(C)c1Cn1c(=O)n(Cc2c(C)cc(C(C)(C)C)c(O)c2C)c(=O)n(Cc2c(C)cc(C(C)(C)C)c(O)c2C)c1=O,7.97 µM (active),–
C#C[C@]1(OC(C)=O)CC[C@H]2[C@@H]3CCC4=C[C@@H](OC(C)=O)CC[C@@H]4[C@H]3CC[C@@]21C,inactive,–
CCO[Si](OCC)(OCC)OCC,inactive,–
[Cu+],39.9 µM (active),–
COC(=O)c1ccccc1C,inactive,–
OC/C=C/CO,inactive,–
CCCCOC(=O)CC,inactive,–
O=C(O)[C@H](O)[C@@H](O)[C@H](O[C@@H]1O[C@H](CO)[C@H](O)[C@H](O)[C@H]1O)[C@H](O)CO,inactive,–
Nc1cc(Cl)c(O)c(Cl)c1,8.94 µM (active),–

SMILES,Potency,"activity change, negative = inhibition"
CCOC(=O)NNc1ccc(N(CC)CC(C)O)nn1 (stereo not given),inactive,–
CC(C)(c1cc(Br)c(OCC(Br)CBr)c(Br)c1)c1cc(Br)c(OCC(Br)CBr)c(Br)c1 (stereo not given),inactive,–
COC(=O)Nc1nc2ccc(C(=O)c3ccccc3)cc2[nH]1,inactive,–
CN(C)Cc1ccccc1O,inactive,–
Cc1ccc(N/N=c2\c(=O)cc/c(=N\Nc3ccc(S(=O)(=O)O)cc3)c2=O)c(C)c1,inactive,–
Nc1ccc(Oc2ccc(Cl)cc2)cc1,17.5 µM (active),–
CCCCCc1ccc(Cl)cc1,inactive,–
Cc1ccc(C)cc1,inactive,–
C=CCn1c(=O)n(CC=C)c(=O)n(CC=C)c1=O,2.82 µM (active),–
C[C@@H](O)[C@H](N)C(=O)O,–,16.7% [at 23.6 µM] (inactive)
CC(C)CCOC(=O)/C=C/c1ccccc1,inactive,–
COC(=O)C1=C(C)NC(C)=C(C(=O)OCCN2CCN(C(c3ccccc3)c3ccccc3)CC2)C1c1cccc([N+](=O)[O-])c1 (stereo not given),inactive,–
CCC(COC(=O)CCS)(COC(=O)CCS)COC(=O)CCS,3.56 µM (active),–
CC1(C)CCC[C@]2(C)[C@H]3CCO[C@]3(C)CC[C@@H]12,inactive,–
ClCCl,inactive,–
CCCCCCCCCCCCCC[N+](C)(C)Cc1ccccc1,inactive,–
COc1cccc(OC)c1C(=O)O,inactive,–
COCCOc1cc2cc(C(=O)NC3CCN(C(C)C)CC3)n(CC(=O)Nc3ccc(Cl)cn3)c2cn1,inactive,–
CCCCCCCCCCOC(=O)c1ccccc1C(=O)OCCCCCCCC,inactive,–
CCOC(=O)c1ccc(C2CCC(NC[C@H](O)COc3ccc(O)c(NS(C)(=O)=O)c3)CC2)cc1 (stereo not given in full),inactive,–
